Screening data: PubChem, The Scripps Research Institute Molecular Screening Center
In the library only some 2.3% were active in any assay of this set; here they are far more common.
M1 antag – antagonists of human M1 muscarinic receptor; 1.3% of 360,000 active; AID 588852; inhibition, % at 3 µM; P11229; CHO-K1 hM1, Fluo-8 calcium fluorescence, ACh EC80 antagonist;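 active = percent inhibition above its own plate's cutoff, namely the mean of that plate's compound wells plus 3 SD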;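 note: peak over basal fluorescence ratio during 140 s after agonist addition; 0% = ACh EC80 plus DMSO and 100% = DMSO alone without agonist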
Target sequence (P11229 whole entry, looked up): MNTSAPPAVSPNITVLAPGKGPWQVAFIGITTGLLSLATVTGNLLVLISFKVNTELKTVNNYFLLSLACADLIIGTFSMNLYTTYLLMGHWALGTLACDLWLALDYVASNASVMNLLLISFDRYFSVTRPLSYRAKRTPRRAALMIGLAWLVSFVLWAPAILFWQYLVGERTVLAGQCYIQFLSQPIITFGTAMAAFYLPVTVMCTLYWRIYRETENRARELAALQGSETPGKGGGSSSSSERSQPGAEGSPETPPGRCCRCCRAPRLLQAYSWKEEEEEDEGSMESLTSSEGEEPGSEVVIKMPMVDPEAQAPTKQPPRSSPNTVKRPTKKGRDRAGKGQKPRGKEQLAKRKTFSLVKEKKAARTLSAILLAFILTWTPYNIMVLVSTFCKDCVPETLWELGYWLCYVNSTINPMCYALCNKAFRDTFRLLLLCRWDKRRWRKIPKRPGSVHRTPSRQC
M1 ag – human M1 muscarinic receptor agonism | 0.33% of 360,000 active | AID 588814 | activation, % at 3 µM | CHO-K1 hM1, Fluo-8 calcium fluorescence, agonist mode; 0% DMSO, 100% acetylcholine EC100;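 active = activation above the run's mean compound activation plus 3 SD, cut at about 16% in these data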;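 note: peak over basal fluorescence ratio within a 140 s kinetic read after compound addition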
CHRM1 PAM – human CHRM1 positive allosteric modulation; P11229; 0.088% of 360,000 active; AID 588819; activation, % at 3 µM; CHO-K1 hM1, Fluo-8 calcium fluorescence, ACh EC20; 0% = ACh EC20, 100% = maximal ACh; in the data active = activation above about 19%, passing the limit was not always enough
M1 PAM parental – M1 PAM counterscreen hit in parental CHO-K1 cells. ATP EC20, Fluo-8 calcium fluorescence; 0% at ATP EC20, 100% at ATP max. activation, % at 3 µM. 0.02% of 360,000 active;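 active = activation above the run cutoff, the mean activation of all test compounds plus 3 SD, cut at about 40% in these data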;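 note: peak over basal fluorescence ratio in a 140 s read after ATP addition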
CHO-K1 Ca antag – M1 antagonist counterscreen hit in parental CHO-K1 cells; ATP-induced calcium, Fluo-8 fluorescence; 0.6% of 360,000 active; inhibition, % at 3 µM;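 active = inhibition above a per-plate cutoff, the plate's mean sample inhibition plus 3 SD, cut at about 24% in these data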;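 note: 0% = DMSO plus EC80 ATP and 100% = DMSO alone without ATP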
M1 ag parental – M1 agonist counterscreen hit in parental CHO-K1 cells; Fluo-8 calcium fluorescence; scaled to maximal ATP response, vehicle zero; activation, % at 3 µM; AID 602248; 0.48% of 360,000 active; in the data active = activation above about 15%;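 note: untransfected CHO-K1 host cells lacking M1 receptor as counterscreen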
Starred values were filed as active, the others as inactive; / = not tested or not shown.

SMILES | M1 antag | M1 ag | CHRM1 PAM | M1 PAM parental | CHO-K1 Ca antag | M1 ag parental
Clc1ccc(C(OCCN2CCCCC2)c2ccccc2)cc1 (centres undefined) | 96* | -6 | -27 | -8 | 0 | 1
CCN1CCN(CC(c2ccccc2)c2ccccc2)CC1 | 100* | -9 | -30 | 2 | -3 | 1
CNc1cc(Cl)c2nonc2c1[N+](=O)[O-] | 25* | -1 | 1 | -17 | 38* | -1
COc1ccc(OC(=O)N(C)C[C@@H]2OCc3cnnn3CCCC(=O)N([C@@H](C)CO)C[C@@H]2C)cc1 | -2 | -2 | -1 | 14 | -6 | 0
Oc1ccc(-[n+]2c(-c3ccccc3)cc(-c3ccccc3)cc2-c2ccccc2)cc1 | 18 | -11 | -16 | 7 | -1 | 0
O=C1NC(=O)N(c2ccccc2F)C(=O)/C1=C/c1ccc(Sc2nc3ccccc3[nH]2)o1 | 10 | 17* | -9 | -13 | 15 | 16*
O=C(OCc1ccccc1)N1CCC2CC1c1cc(N3Cc4ccccc4-n4nncc4C3)ccc12 (centres undefined) | -5 | -6 | -4 | 6 | -3 | 0
CCN1C[C@@]2(COC)C3[C@@H](OC)[C@H]4[C@@H]1[C@@]3(C1C[C@H]3[C@H](O)C1[C@]4(O)C[C@H]3OC)[C@@H](OC)C[C@H]2O (some centres undefined) | 7 | -5 | 1 | 12 | 0 | 2
O=c1[nH]c(=O)n(CCc2ccccc2)c(O)c1C=NCCCn1ccnc1 | -7 | -5 | 3 | -6 | 62* | 0
CN1CCC(O)(c2ccc(Cl)cc2)C(C(=O)c2ccc(Cl)cc2)C1 (centres undefined) | 30* | -10 | -25 | -4 | 9 | -1
Cc1ccc2c(c1)N(N=O)CCC2 | -9 | -3 | 8 | 24 | -3 | 1
CC(=O)OC1C=CC2[C@H]3Cc4ccc(O)c5c4[C@@]2(CCN3C)C1O5 (some centres undefined) | -2 | -6 | 2 | 9 | -12 | 0
COc1cc(C(=O)OC2C[C@H]3CC[C@@H](C2)N3)ccc1O (some centres undefined) | 95* | -10 | -27 | 14 | -14 | 0
Cc1ccccc1-c1ccc2c(c1)C1c3c(-c4ccccc4)nnn3-c3ccccc3C(=O)N1CC2 (centres undefined) | 3 | 5 | 9 | 15 | 10 | 2
COC(=O)C1=C(c2cc3ccccc3o2)C[C@@H]2CC[C@H]1N2C(=O)NCc1ccc(F)cc1 | 67* | -12 | -38 | 12 | -14 | 0
COC(=O)C1=C(c2ccc(F)cc2OCc2ccccc2)C[C@@H]2CC[C@H]1N2C(=O)NCCCOC(C)C | 4 | -6 | 4 | 17 | -14 | 0
COc1cccc(NC(=O)N2CCC3(CC2)OCCO3)c1 | -9 | -6 | 7 | 20 | -15 | 1
COC(=O)c1ccc(N2CCN(C)CC2)c([N+](=O)[O-])c1 | 2 | -13 | -2 | 10 | 5 | 19*
O=C(OC1CCN(CCCl)CC1)C(c1ccccc1)c1ccccc1 | 82 | -7 | -26 | 0 | 8 | 0
O=C(NCCN1CCC2(CC1)C(=O)NCN2c1cccc(F)c1)c1ccc2ccccc2c1 | / | / | / | -19 | 93* | 41*
CCCCc1nc(N2CCNCC2)c(C#N)c2c1CSC(C)(C)C2 | 54* | -4 | -20 | 20 | -12 | 1
O=C(c1cccn2c(=O)c3cc(Cl)ccc3nc12)N1CCC2(CC1)OCCO2 | -1 | -6 | 3 | 22 | -16 | 0
C[N+]1(C)[C@@H]2CC[C@H]1CC(OC(=O)C(c1ccccc1)c1ccccc1)C2 (some centres undefined) | 101* | -8 | -32 | -3 | 3 | 6
CN(C)CC#CCn1c2ccccc2c2ccccc21 | 15 | -5 | -12 | 18 | -8 | 2
c1ccc2c(c1)CN(Cc1ccc3c(c1)OCO3)Cc1cnnn1-2 | -4 | -7 | 0 | 0 | 27* | 0
SMILES | M1 antag | M1 ag | CHRM1 PAM | M1 PAM parental | CHO-K1 Ca antag | M1 ag parental
CN1CC(C(=O)c2ccc(Cl)cc2)C(c2ccc(Cl)cc2Cl)C1 (centres undefined) | 8 | -6 | -10 | 13 | -7 | 2
S=C(NCCc1ccccc1)N1Cc2cc(Br)ccc2-n2nncc2C1 | 18 | -10 | -10 | -8 | 27* | 0
CCC(=NCCc1c[nH]c2ccccc12)c1c(O)n(C)c(=O)n(C)c1=O | 26* | 3 | -15 | 0 | 24* | 16*
COc1c(C)cc(C(=O)C2CCCN(C3CCOCC3)C2)cc1C (centres undefined) | 55* | -4 | -17 | 11 | -13 | 1
CCN(CC)c1ccc(CNCCc2ccc(F)cc2)cc1 | 30* | -4 | -20 | -3 | 6 | 3
CCCC[N+]12CCC(CC1)C(=C(c1ccccc1)c1ccccc1)C2 | 99* | -14 | -26 | -13 | 3 | 0
c1ccc(C(OCCN2CCN(c3ncccn3)CC2)c2ccccc2)cc1 | 48* | -6 | -27 | 5 | 2 | 4
CC1=C(N2CC2)C(=O)C(CO)=C(N2CC2)C1=O | -20 | 3 | 8 | -5 | -11 | 1
COc1ccc2c(c1)c(CCN)c(C)n2Cc1ccccc1 | -9 | -4 | 5 | 19 | -8 | 4
O=C(CCl)Nc1nccs1 | 0 | -3 | 2 | 14 | -10 | 1
CCC(C)N1C(=O)NC(=O)C2(Cc3c(ccc4ccccc34)N(C)C2)C1=O (centres undefined) | 44* | 3 | -15 | 13 | 2 | 5
C[C@]12CCC3C(CC[C@H]4C[C@@H](O)CC[C@]34C)C1CC[C@@H]2N (some centres undefined) | -5 | -6 | 4 | 25 | 11 | 19*
COc1cccc(C(=O)C2CCCN(Cc3ccc4nsnc4c3)C2)c1 (centres undefined) | 34* | -7 | -22 | 15 | -19 | 0
CCCc1nc2ccc(Br)cc2c(=O)n1-c1ccc([N+](=O)[O-])c(C(F)(F)F)c1 | 29 | -2 | -13 | -9 | 23 | 9
O=C1NC(=O)N(c2ccccc2)C(=O)/C1=C/c1ccc(Sc2ccccc2)o1 | 5 | -4 | 8 | 9 | -5 | 9
O=C1CN=C(c2ccc(Cl)cc2)c2oc3ccccc3c2N1 | -14 | 18* | 9 | -1 | 5 | 0
CC(C)CCn1c(N)c(C(=O)NCc2cccs2)c2nc3ccccc3nc21 | -6 | -4 | 6 | 18 | -18 | 1
O=[N+]([O-])c1ccc(Cl)c([N+](=O)[O-])c1 | -18 | 10 | 12 | -6 | -5 | 0
CC(C)(C)c1nc(NCc2ccc3c(c2)OCO3)c2nnn(Cc3ccccc3Cl)c2n1 | -30 | -2 | 2 | 10 | -4 | 0
Nc1cc(N2CCNCC2)ccc1[N+](=O)[O-] | -17 | -8 | 10 | 18 | -8 | 1
